For 6 compounds, composite z-score and z-score results are on record in PubChem BioAssay.

SMILES strings stand for the structures. Active and inactive are the calls of the source.

The nature of test [1]: binders of probe aFSTL3 on microarray, primary screen, stem cell growth factor project, biochemical, small-molecule microarray, fluorescence 635/667 (AID 1064).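 Further: measures binding of the biotinylated anti-FSTL3 antibody to printed compounds.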 The settings on record: higher = more signal.
Test [2] in a line: binders from COS7 lysate, DM2A8 probe, primary screen, torsin A project, cell lysate, small-molecule microarray, fluorescence 635/667 (AID 1065). Particulars: higher = more signal, COS7 lysate expressing mutant human TOR1A.
A short description of test [3]: binders of probe aFGF2 on microarray, primary screen, stem cell growth factor project, biochemical, small-molecule microarray, fluorescence 635/667 (AID 1067).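 Further: measures binding of biotinylated aFGF2 protein to printed compounds on slides; z-score merges feature fluorescence and signal-to-noise across triplicate slides.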 Particulars: higher = more signal.
Test [4] is described as follows: binders of probe aFGF10 on microarray, primary screen, stem cell growth factor project, biochemical, small-molecule microarray, fluorescence 635/667 (AID 1071).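 Further: score merges 667 nm spot intensity and signal to noise from triplicate slides.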 The settings on record: higher = more signal.
Test [5] addresses Neurogenic locus notch homolog protein 2 (Homo sapiens) (UniProt Q04721). Put plainly: Notch2 binders on small-molecule microarrays, primary screen, biochemical, small-molecule microarray, 635 nm fluorescence, stem cell growth factors (AID 1073). Particulars: Notch2 binding, higher = more signal.
Test [6] addresses Pro-neuregulin-1, membrane-bound isoform (Homo sapiens) (UniProt Q02297). Put plainly: NRG1 binders on small-molecule microarrays, primary screen, psychiatric disease protein project, biochemical, small-molecule microarray, fluorescence 635/667 (AID 1075).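 Further: score combines 667 nm spot fluorescence with signal to noise.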 Particulars: NRG1 binding, 635 nm fluorescence, higher = more signal.
Test [7] has as its system Neuregulin-1 EGF-like domain. The test can be described thus: binders of neuregulin-1 EGF-like domain, primary screen, biochemical, small-molecule microarray, 635 nm fluorescence (AID 1081).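 Further: binding of the protein to compounds printed on small-molecule microarray slides.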 The settings on record: small-molecule microarray binding, higher = more signal.
Test [8] is described as follows: FRG1 promoter luciferase signal modulators, primary screen, FRG1 inhibition for FSHD, cell-based, C2C12 myotubes, firefly/Renilla luciferase, luminescence (AID 1084). The settings on record: higher = more signal, called active from +8 up or from −8 down.
Test [9] in a line: binders of probe aFST on microarray, primary screen, stem cell growth factor project, biochemical, small-molecule microarray, fluorescence 635/667 (AID 1086).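 Further: score merges 667 nm fluorescence with signal-to-noise of each printed compound spot.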 Particulars: higher = more signal.
Test [10] can be described thus: binders of probe aHhip on microarray, primary screen, stem cell growth factor project, biochemical, small-molecule microarray, fluorescence 635/667 (AID 1087).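 Further: score merges spot fluorescence at 667nm with spot signal to noise ratio.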 Particulars: higher = more signal.
Test [11] relates to PRMT1 (protein arginine N-methyltransferase 1). Put plainly: PRMT1 binders on small-molecule microarrays, primary screen, biochemical, small-molecule microarray, 635 nm fluorescence (AID 1088).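 Further: binding of Prmt1 protein to compounds spotted on small-molecule microarray slides.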 The settings on record: small-molecule microarray binding, higher = more signal.
Test [12] is described as follows: yeast growth modulation, basal conditions, primary screen, YJM789 clinical isolate, OD600, 24 h (AID 1089).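 Further: growth of clinical yeast isolate S. cerevisiae YJM 789 seeded 1000 cells per well; test concentration not given here.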 The settings on record: S. cerevisiae YJM789 growth, higher = more signal, called active from +8 up or from −8 down.
Test [13] can be described thus: fission yeast growth modulation, primary screen, strain 972, OD600, 24 h, no modulator (AID 1090).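 Further: basal condition with compound alone and no growth modifier present; test concentration not given here.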 Particulars: S. pombe 972 growth, higher = more signal, called active from +8 up or from −8 down.
Test [14] in a line: S. cerevisiae growth modulation with rapamycin, primary screen, strain BY4716, OD600, 96 h (AID 1091). Further: test concentration not given here. The settings on record: higher = more signal, called active from +8 up or from −8 down.
In test [15] the target is Torsin-1A-interacting protein 2 (Homo sapiens) (UniProt Q8NFQ8). Put plainly: LULL1 binders on small-molecule microarray, primary screen, cell lysate, human LULL1 lysate, 635/667 nm fluorescence (AID 1092).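 Further: probe is lysate of COS7 cells overexpressing human LULL1; score merges per-feature 667 nm fluorescence with signal-to-noise.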 Particulars: hLULL1 lysate binding, 635 nm fluorescence, higher = more signal.
Test [16] can be described thus: E. coli growth modulation, two-sided OD650, primary screen, E. coli filamentation project, strain DRC41, 24 h (AID 1093).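 Further: MC1000 strain lacking acrAB efflux and sulA so SOS filamentation is blocked; test concentration not given here.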 The settings on record: OD650, 24 h, higher = more signal, called active from +8 up or from −8 down.
Test [17] can be described thus: small-molecule microarray binders of probe aLefty2, primary screen, biochemical, biotinylated probe, 635/667 nm fluorescence (AID 1094).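 Further: score merges spot fluorescence near 667 nm with spot signal-to-noise ratio.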 The settings on record: higher = more signal.
The subject of test [18] is Noggin (protein binding on small-molecule microarray). The test can be described thus: Noggin binders on small-molecule microarray, primary screen, biochemical, 635/667 nm fluorescence (AID 1095).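 Further: score merges 667 nm feature fluorescence with signal to noise over triplicate slides.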 The settings on record: 635 nm fluorescence, higher = more signal.
In test [19] the target is Neurogenic locus notch homolog protein 3 (Homo sapiens) (UniProt Q9UM47). The test can be described thus: NOTCH3 binders on small-molecule microarray, primary screen, biochemical, 635/667 nm fluorescence (AID 1096). Particulars: NOTCH3 binding, 635 nm fluorescence, higher = more signal.
Test [20] is described as follows: small-molecule microarray binders of probe aEGFR, primary screen, biochemical, biotinylated probe, 635/667 nm fluorescence (AID 1097).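 Further: probe is a biotinylated anti-EGFR antibody binding compounds printed on slides; score combines fluorescence near 667 nm and signal to noise of each spot.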 Particulars: higher = more signal.

Pro-neuregulin-1, membrane-bound isoform (Homo sapiens), sequence (Q02297 whole entry, looked up, the tested form may be a part, canonical isoform): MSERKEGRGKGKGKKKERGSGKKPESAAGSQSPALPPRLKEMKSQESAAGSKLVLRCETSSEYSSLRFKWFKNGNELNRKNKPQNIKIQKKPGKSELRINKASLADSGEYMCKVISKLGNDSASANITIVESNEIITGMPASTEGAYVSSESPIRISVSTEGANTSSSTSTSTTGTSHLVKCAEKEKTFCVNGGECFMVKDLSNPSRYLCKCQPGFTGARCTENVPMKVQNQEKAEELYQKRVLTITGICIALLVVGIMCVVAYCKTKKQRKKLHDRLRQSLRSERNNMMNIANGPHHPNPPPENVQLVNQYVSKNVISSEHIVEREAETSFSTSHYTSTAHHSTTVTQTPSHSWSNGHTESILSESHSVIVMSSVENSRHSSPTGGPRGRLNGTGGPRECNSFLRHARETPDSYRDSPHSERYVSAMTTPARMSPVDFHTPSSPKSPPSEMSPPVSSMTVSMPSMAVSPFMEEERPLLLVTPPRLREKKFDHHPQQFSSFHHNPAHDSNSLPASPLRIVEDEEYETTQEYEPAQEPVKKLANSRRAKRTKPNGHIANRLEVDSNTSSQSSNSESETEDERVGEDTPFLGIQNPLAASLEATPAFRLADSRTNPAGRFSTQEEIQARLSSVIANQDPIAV
Torsin-1A-interacting protein 2 (Homo sapiens), sequence (Q8NFQ8 whole entry, looked up): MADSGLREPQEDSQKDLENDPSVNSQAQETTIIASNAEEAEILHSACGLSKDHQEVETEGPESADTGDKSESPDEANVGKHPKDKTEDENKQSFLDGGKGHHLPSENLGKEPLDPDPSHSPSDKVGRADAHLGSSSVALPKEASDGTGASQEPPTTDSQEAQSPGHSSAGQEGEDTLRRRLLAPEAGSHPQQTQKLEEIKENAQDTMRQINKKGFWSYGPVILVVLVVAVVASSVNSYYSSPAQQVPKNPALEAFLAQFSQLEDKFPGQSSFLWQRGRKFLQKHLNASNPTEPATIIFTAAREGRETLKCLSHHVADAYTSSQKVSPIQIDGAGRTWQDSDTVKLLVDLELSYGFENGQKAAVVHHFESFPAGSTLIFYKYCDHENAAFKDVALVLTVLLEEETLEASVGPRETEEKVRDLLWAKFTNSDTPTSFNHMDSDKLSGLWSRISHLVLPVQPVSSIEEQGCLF
Neurogenic locus notch homolog protein 2 (Homo sapiens), sequence (Q04721 whole entry, looked up, canonical isoform): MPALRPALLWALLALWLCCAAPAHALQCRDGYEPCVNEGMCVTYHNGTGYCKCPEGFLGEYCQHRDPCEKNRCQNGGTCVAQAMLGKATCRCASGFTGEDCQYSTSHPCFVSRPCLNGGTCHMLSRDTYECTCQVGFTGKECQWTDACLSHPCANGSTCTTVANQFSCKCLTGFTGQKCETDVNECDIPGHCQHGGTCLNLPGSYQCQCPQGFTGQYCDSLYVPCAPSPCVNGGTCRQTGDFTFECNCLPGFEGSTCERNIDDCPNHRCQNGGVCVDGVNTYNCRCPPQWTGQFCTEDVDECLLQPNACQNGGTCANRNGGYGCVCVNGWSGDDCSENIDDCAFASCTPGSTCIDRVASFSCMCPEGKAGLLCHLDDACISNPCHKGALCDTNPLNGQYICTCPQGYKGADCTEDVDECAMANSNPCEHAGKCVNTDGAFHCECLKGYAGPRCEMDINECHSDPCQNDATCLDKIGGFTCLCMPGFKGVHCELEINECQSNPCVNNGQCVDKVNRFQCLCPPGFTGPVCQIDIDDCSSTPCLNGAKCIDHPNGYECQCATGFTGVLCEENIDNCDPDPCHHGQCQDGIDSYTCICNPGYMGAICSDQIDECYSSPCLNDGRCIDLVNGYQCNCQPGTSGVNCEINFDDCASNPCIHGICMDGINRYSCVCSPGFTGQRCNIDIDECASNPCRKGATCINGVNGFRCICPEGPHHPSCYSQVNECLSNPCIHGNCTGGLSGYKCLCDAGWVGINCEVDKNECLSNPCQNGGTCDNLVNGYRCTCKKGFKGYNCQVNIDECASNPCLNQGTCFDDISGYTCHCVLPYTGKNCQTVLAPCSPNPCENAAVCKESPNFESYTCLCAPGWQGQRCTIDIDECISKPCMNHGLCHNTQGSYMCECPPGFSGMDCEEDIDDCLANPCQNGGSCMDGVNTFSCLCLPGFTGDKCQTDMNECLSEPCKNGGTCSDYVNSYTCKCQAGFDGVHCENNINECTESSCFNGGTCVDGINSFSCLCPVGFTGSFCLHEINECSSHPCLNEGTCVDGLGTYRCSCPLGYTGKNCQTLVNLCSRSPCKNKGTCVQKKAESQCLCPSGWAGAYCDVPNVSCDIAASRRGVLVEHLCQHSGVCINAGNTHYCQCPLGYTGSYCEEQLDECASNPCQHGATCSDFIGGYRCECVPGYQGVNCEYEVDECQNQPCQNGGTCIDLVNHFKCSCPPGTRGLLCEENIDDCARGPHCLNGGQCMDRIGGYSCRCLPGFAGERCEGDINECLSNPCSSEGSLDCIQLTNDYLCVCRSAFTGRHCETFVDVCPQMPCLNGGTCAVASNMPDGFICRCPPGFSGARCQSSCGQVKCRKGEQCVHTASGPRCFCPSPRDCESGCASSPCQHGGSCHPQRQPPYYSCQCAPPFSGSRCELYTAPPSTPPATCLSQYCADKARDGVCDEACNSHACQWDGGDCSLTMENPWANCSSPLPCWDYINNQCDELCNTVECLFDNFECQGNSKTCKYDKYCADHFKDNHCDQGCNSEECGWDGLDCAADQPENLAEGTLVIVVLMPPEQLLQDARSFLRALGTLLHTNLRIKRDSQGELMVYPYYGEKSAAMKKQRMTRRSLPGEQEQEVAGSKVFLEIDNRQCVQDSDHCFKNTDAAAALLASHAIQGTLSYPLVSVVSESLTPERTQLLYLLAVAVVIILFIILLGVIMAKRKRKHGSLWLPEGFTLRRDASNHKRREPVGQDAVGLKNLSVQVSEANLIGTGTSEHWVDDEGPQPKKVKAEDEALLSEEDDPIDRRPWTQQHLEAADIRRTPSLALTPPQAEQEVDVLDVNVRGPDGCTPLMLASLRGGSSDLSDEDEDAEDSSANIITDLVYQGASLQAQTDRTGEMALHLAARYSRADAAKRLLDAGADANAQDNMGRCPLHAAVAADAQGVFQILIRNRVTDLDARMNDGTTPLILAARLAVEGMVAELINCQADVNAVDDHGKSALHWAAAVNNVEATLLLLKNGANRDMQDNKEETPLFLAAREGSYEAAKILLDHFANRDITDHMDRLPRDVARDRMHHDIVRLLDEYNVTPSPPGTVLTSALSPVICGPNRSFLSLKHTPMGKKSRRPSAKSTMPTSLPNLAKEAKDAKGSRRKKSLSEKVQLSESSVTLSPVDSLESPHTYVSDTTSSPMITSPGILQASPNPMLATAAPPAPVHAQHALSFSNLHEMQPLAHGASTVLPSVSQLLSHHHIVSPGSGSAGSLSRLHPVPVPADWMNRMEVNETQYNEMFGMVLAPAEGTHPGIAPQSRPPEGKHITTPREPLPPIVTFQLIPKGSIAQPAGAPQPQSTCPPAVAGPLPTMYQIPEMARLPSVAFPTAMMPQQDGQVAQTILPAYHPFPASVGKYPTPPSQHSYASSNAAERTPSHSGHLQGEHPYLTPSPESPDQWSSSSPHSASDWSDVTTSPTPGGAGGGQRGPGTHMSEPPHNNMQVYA

As for `COc1ccc([Si](C)(C)[C@H]2[C@H](CC(=O)N(CCO)Cc3ccccc3)O[C@@]3(C(=O)N(C)c4c(Br)cc(C)cc43)[C@@H]2C)cc1`, the composite z-score is 0.145 in test [1]; 0.671 in test [2]; -0.0861 in test [3]; 0.208 in test [4]; -0.0381 in test [5]; 0.435 in test [6]. Further, the composite z-score in [7] came to 1.22; in test [9] it was 0.152; in test [10], 0.107; in test [11] it was 1.46; in test [15], 1.25; in test [17] it was 0.0256. In addition, the values for the composite z-score in test [18], in test [19] and in [20] were 1.79, 0.758 and -0.126, respectively. The z-score in test [8] was -2.73 (inactive); in test [12], -1.62 (inactive); in [13], -1.59 (inactive); in test [14], 1.93 (inactive); in test [16] it was 0.114 (inactive).
With `COCCOC(=O)N1C(=O)[C@@]2(c3cc(C#CCCO)ccc31)[C@H](c1ccc(OCCO)cc1)N1[C@H](c3ccccc3)[C@H](c3ccccc3)OC(=O)[C@H]1[C@@H]2C(=O)Nc1nc2ccccc2s1`, the composite z-score in [1] came to 0.878; in test [2] it was 0.68; in test [3] it was 0.0943; in test [4], 0.575; in test [5] it was 0.586; in test [6], 0.222. In addition, the composite z-score in test [7] came to 1.1; in [9], 1.24; in [10], 0.547; in [11], 1.42; in test [15], 1.26; in [17], 0.151. Further, the composite z-score was found to be 1.13 in [18], 1.08 in test [19] and 0.197 in [20]. For the same compound, the z-score in test [8] is 2.92 (inactive); in test [12], 1.61 (inactive); in [13], 1.26 (inactive); in test [14], 2.48 (inactive); in test [16] it was 0.235 (inactive).
As to `CCCC=C(CCC)[C@@H](NC(=O)c1cccs1)c1ccc(C(=O)OC)cc1`, the composite z-score in [1] amounted to 2.23; in test [2], 0.392; in test [3], 0.905; in [4], 1.1; in test [5], 0.592; in test [6], 0.028. The composite z-score in [7] is 0.648; in test [9], 2.61; in test [10], 1.39; in test [11] it was -1.88; in [15], 0.905; in [17] it was 1.18. In addition, the composite z-score in test [18] stood at 0.542; in [19] it was 0.587; in test [20] it was 0.925. The z-score in test [8] was 0.874 (inactive); in test [12], -0.0214 (inactive); in [13] it was 0.598 (inactive); in test [14] it was -0.0964 (inactive); in test [16], -0.0658 (inactive).
Consider `NC(=O)[C@H]1[C@@H]2C(=O)O[C@@H](c3ccccc3)[C@@H](c3ccccc3)N2[C@@H](c2ccc(OCCO)cc2)[C@]12C(=O)Nc1ccc(C#CCCO)cc12`, for which the composite z-score in [1] was 0.127; in [2], 0.685; in test [3], -0.0524; in [4] it was 0.715; in test [5], 0.874; in test [6], 0.874. The composite z-score is 1.02 in [7]; 0.232 in test [9]; -0.275 in [10]; 1.41 in test [11]; 1.7 in [15]; -0.0636 in test [17]. For the same compound, the composite z-score in test [18] came to 0.425; in test [19] it was 0.164; in [20] it was 0.0932. Besides, the z-score in test [8] was 1.7 (inactive); in [12], 1.62 (inactive); in test [13], 0.547 (inactive); in test [14], 3.63 (inactive); in test [16], -0.595 (inactive).
Consider `CCCC=C(CCC)[C@@H](NS(=O)(=O)CC12CCC(CC1=O)C2(C)C)c1ccc(C(=O)OC)cc1` (stereo not given in full), for which the composite z-score in test [1] was -0.126; in test [2], 0.645; in test [3], 0.291; in test [4], 0.375; in test [5], 0.621; in test [6] it was 0.128. For the same compound, the composite z-score worked out at 1.09 in test [7]; 0.974 in [9]; 0.274 in [10]; 0.788 in test [11]; 3.78 in [15]; 0.0672 in [17]. Moreover, the composite z-score in test [18] is -0.132; in test [19] it was 0.408; in test [20], 0.471. For the same compound, the z-score in test [8] was 2.86 (inactive); in [12], -0.723 (inactive); in test [13] it was -0.005 (inactive); in test [14] it was -0.909 (inactive); in test [16], 0.0623 (inactive).
For `COc1cc2c(cc1O)C(c1cccs1)N(Cc1cc3c(cc1Br)OCO3)CC2` (stereo not given), the composite z-score was -0.0508 in test [1]; 0.58 in test [2]; 0.0797 in test [3]; 1.3 in test [4]; 1.56 in test [5]; 2.08 in test [6]. Further, the composite z-score worked out at 1.45 in [7]; 1.23 in test [9]; 0.0881 in test [10]; 1.53 in [11]; 3.45 in test [15]; 0.183 in test [17]. Besides, the figures for the composite z-score in [18], in [19] and in [20] were 0.289, 1.07 and 0.0778, respectively. Also, the z-score in [8] is 0.364 (inactive); in test [12], -0.592 (inactive); in test [13] it was -4.96 (inactive); in test [14], -0.859 (inactive); in test [16] it was -1.45 (inactive).
